Assay results: PubChem BioAssay AID1159580 (chemical genetic matrix, 2015)
Several values for one entry are separate records, joined by “and”; a condition that tells them apart may be missing. Identical values can stand only once. About 2,000 (36%) of roughly 5,500 compounds were called active. About 18% were inconclusive and are not listed. Rule as the data show it: active = normalized growth mostly below about 0.91 (no sharp cut-off); inconclusive = no clear call, values can overlap the other calls; inactive = mostly above about 0.92. Some of the results follow.

Assay: chemical genetic growth profiling, strain panel (AID 1159580);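 also: tested at 20 µM; growth read once vehicle control cultures reached saturation at 30 °C; 1 = growth at the plate median or of vehicle wells; lower values mean less growth of the strain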
Conditions: S. cerevisiae deletion strains, growth OD

Measured: normalized growth

CN1CCC(=C2c3ccccc3CC(=O)c3sccc32)CC1
inactive: locus YAL013W, strain DEP1, stronger effect = lower value 1.01 | locus YAL021C, strain ccr4, stronger effect = lower value 0.985 | locus YAL026C, strain drs2, stronger effect = lower value 0.981 | locus YAL030W, strain snc1, stronger effect = lower value 0.975 | locus YAL040C, strain CLN3, stronger effect = lower value 0.992 | locus YBL061C, strain skt5, stronger effect = lower value 0.981 | locus YBR009C, strain hhf1, stronger effect = lower value 1.02 | locus YBR021W, strain FUR4, stronger effect = lower value 1.01 | locus YBR023C, strain chs3, stronger effect = lower value 0.986 | locus YBR171W, strain sec66, stronger effect = lower value 0.964 | locus YBR229C, strain ROT2, stronger effect = lower value 0.999 | locus YBR231C, strain swc5, stronger effect = lower value 0.964 | locus YBR279W, strain paf1, stronger effect = lower value 0.994 | locus YCL011C, strain gbp2, stronger effect = lower value 0.989 | locus YCL016C, strain dcc1, stronger effect = lower value 1.04 | locus YCL029C, strain bik1, stronger effect = lower value 1.02 | locus YCL061C, strain MRC1 (second series), stronger effect = lower value 1 | locus YCL069W, strain vba3, stronger effect = lower value 0.983 | locus YCR088W, strain abp1, stronger effect = lower value 0.973 | locus YDL005C, strain med2, stronger effect = lower value 0.991 | locus YDL035C, strain GPR1, stronger effect = lower value 1.02 | locus YDL040C, strain nat1, stronger effect = lower value 0.984 | locus YDL074C, strain BRE1, stronger effect = lower value 1.02 | locus YDL101C, strain DUN1, stronger effect = lower value 1.02 | locus YDL134C, strain PPH21, stronger effect = lower value 1.01 | locus YDL185W, strain tfp1, stronger effect = lower value 1.01 | locus YDL192W, strain arf1, stronger effect = lower value 1.01 | locus YDR001C, strain nth1, stronger effect = lower value 0.957 | locus YDR069C, strain doa4, stronger effect = lower value 0.954 | locus YDR101C, strain arx1, stronger effect = lower value 1.01 | locus YDR137W, strain rgp1, stronger effect = lower value 0.974 | locus YDR150W, strain NUM1, stronger effect = lower value 1 | locus YDR159W, strain sac3, stronger effect = lower value 1.03 | locus YDR162C, strain NBP2, stronger effect = lower value 1.01 | locus YDR195W, strain ref2 0.895 | locus YDR297W, strain sur2, stronger effect = lower value 0.982 | locus YDR318W, strain mcm21, stronger effect = lower value 1.02 | locus YDR334W, strain swr1, stronger effect = lower value 0.928 | locus YDR335W, strain msn5, stronger effect = lower value 0.977 | locus YDR363W, strain ESC2, stronger effect = lower value 0.985 | locus YDR388W, stronger effect = lower value 1.01 | locus YDR392W, strain spt3, stronger effect = lower value 1.04 | locus YDR502C, strain sam2, stronger effect = lower value 1.01 | locus YEL003W, strain gim4, stronger effect = lower value 0.986 | locus YEL037C, strain rad23, stronger effect = lower value 0.99 | locus YEL061C, strain CIN8 (second series), stronger effect = lower value 0.966 | locus YEL061C, strain CIN8, stronger effect = lower value 1.01 | locus YER002W, strain NOP16, stronger effect = lower value 0.993 | locus YER015W, strain faa2, stronger effect = lower value 1.01 | locus YER016W, strain bim1, stronger effect = lower value 1 | locus YER110C, stronger effect = lower value 1.01 | locus YER111C, strain swi4, stronger effect = lower value 0.972 | locus YER155C, strain BEM2 (second series), stronger effect = lower value 0.927 | locus YER155C, strain BEM2, stronger effect = lower value 1 | locus YER167W, strain BCK2, stronger effect = lower value 1 | locus YFR010W, strain ubp6, stronger effect = lower value 0.958 | locus YGL078C, strain dbp3, stronger effect = lower value 1.01 | locus YGL086W, strain mad1, stronger effect = lower value 0.994 | locus YGL167C, strain pmr1, stronger effect = lower value 0.964 | locus YGL173C, strain kem1, stronger effect = lower value 0.984 | locus YGL227W, strain vid30, stronger effect = lower value 0.984 | locus YGL240W, strain doc1, stronger effect = lower value 0.957 | locus YGL248W, strain PDE1, stronger effect = lower value 1.01 | locus YGL253W, strain hxk2, stronger effect = lower value 1 | locus YGR078C, strain PAC10, stronger effect = lower value 1.01 | locus YGR135W, strain pre9, stronger effect = lower value 1 | locus YGR229C, strain SMI1, stronger effect = lower value 0.999 and 0.99 | locus YGR252W, strain gcn5, stronger effect = lower value 0.962 | locus YHR013C, strain ard1, stronger effect = lower value 0.971 | locus YHR027C, strain rpn1, stronger effect = lower value 0.992 | locus YHR030C, strain SLT2, stronger effect = lower value 1.01 and 1.04 | locus YHR079C, strain IRE1 (second series), stronger effect = lower value 1.02 | locus YHR079C, strain IRE1, stronger effect = lower value 1.03 | locus YHR094C, strain hxt1, stronger effect = lower value 1.01 | locus YHR129C, strain ARP1, stronger effect = lower value 1 | locus YHR142W, strain chs7, stronger effect = lower value 0.99 | locus YHR200W, strain rpn10, stronger effect = lower value 1.02 | locus YIL066C, strain RNR3, stronger effect = lower value 1.01 | locus YIL073C, strain SPO22, stronger effect = lower value 1.06 | locus YIL125W, strain kgd1, stronger effect = lower value 0.998 | locus YIR030C, strain dcg1, stronger effect = lower value 1.01 | locus YJL092W, strain hpr5, stronger effect = lower value 0.977 | locus YJL095W, strain BCK1 (second series), stronger effect = lower value 0.973 | locus YJL095W, strain BCK1, stronger effect = lower value 1.02 | locus YJL115W, strain asf1, stronger effect = lower value 0.953 | locus YJL129C, strain trk1, stronger effect = lower value 0.969 | locus YJL134W, strain LCB3, stronger effect = lower value 1.01 | locus YJL154C, strain vps35, stronger effect = lower value 0.968 | locus YJL164C, strain tpk1, stronger effect = lower value 1.02 | locus YJL166W, strain qcr8, stronger effect = lower value 0.95 | locus YJL168C, strain set2, stronger effect = lower value 1.01 | locus YJL187C, strain SWE1 (second series), stronger effect = lower value 1.02 | locus YJR043C, strain POL32, stronger effect = lower value 1.02 | locus YJR066W, strain TOR1, stronger effect = lower value 0.989 | locus YJR075W, strain HOC1, stronger effect = lower value 1.01
